# Laboratory results published in PMC4552634, “A New Set of Chemical Starting Points with Plasmodium falciparum Transmission-Blocking Potential for Antimalarial Drug Discovery” (PLoS ONE, 2015).
# The whole screen tested about 13,000 compounds, of which about 3,200 (25%) showed an effect of 50% or more. The list shows a part of the results.
# System: P. falciparum stage V gametocytes
# Design: BacTiter-Glo ATP luminescence viability of purified stage V gametocytes in 384-well plates, per cent inhibition versus DMSO
# Details: 48 h, 5 µM; inhibitor
row,SMILES,% Inhibition [%]
1,O=C(NCCCN1CCC(N2CCCCC2)CC1)C1=Cc2cc(Br)ccc2OC1 [TCMDC-124696],29.02
2,O=S(=O)(Nc1ccc(-c2ccc(CN3CCCC3)cc2)cc1)c1cccc2cccnc12 [TCMDC-136475],27.58
3,COc1cc(CS(C)(=O)=O)ccc1Nc1nccc(-c2c(-c3cccc(NC(=O)c4c(F)cccc4F)c3)nn3ccccc23)n1 [TCMDC-135792],-6.854
4,CNC(=O)c1cnc(Nc2ccc(N3CCOCC3)cc2)nc1Nc1cccc(OC)c1 [TCMDC-141386],-63.88
5,COc1cc(-c2nc(C(C)(C)CN)[nH]c2-c2ccncc2)ccc1Br [TCMDC-140674],-82.82
6,Cc1cccc(CNc2nc(C)cc(NCCC(=O)NCc3cccc(F)c3)n2)c1 [TCMDC-134882],28.72
7,O=C(N[C@@H](CC1CCCCC1)C(=O)NC1CC1)c1ccc(O)c(-c2cccc(C(F)(F)F)c2)c1 [TCMDC-140807],9.846
8,NCCCCNc1cc(-c2ccnc(Nc3cccc(Cl)c3)n2)ccn1 [TCMDC-134683],70.36
9,COc1cc(C=CC(=O)N2CCN(Cc3cccc(C)c3)CC2)ccc1OCc1c(C)noc1C [TCMDC-125249],23.84
10,COc1ccc(C(=O)C2CC2CN(C)CCC(O)c2ccc(Cl)c(Cl)c2)cc1 (stereo not drawn) [TCMDC-136792],-25.71
11,CN(C)CCN(C)Cc1ccc(-c2ccc(NC(=O)c3cccc(Cl)c3)cc2)cc1 [TCMDC-132593],39.43
12,Cc1n[nH]c2ccc(-c3ccc4nccc(N5CCC(N)CC5)c4c3)cc12 [TCMDC-134315],105.4
13,CCN(CC)CCCC(C)Nc1ccnc2cc(C#N)ccc12 (stereo not drawn) [TCMDC-138027],-9.256
14,Cc1cc(Oc2cc(NC(=O)c3sc4ncn(Cc5ccccc5F)c(=O)c4c3C)cc([N+](=O)[O-])c2)ccc1Cl [TCMDC-125704],16.56
15,CC(=O)Nc1ccc(CN2CCc3ccc(NS(=O)(=O)c4ccc(-c5cccc(C(F)(F)F)c5)cc4)cc3CC2)s1 [TCMDC-132328],7.357
16,Cc1cc(Br)c(OCCCON2C(N)=NC(N)=NC2(C)C)c(Br)c1 [TCMDC-131365],37.66
17,Cc1ccc(C(=O)Nc2ccc(Nc3ccnc4cc(-c5ccccn5)ccc34)cc2O)cc1 [TCMDC-138205],115.7
18,CC(C)COc1ccc(Cl)cc1Cc1nc(-c2nc3c(CN4CCN(C)CC4)cccc3[nH]2)cs1 [TCMDC-132173],82.6
19,CCCc1cc(C)ccc1OCCCON1C(N)=NC(N)=NC1(C)C [TCMDC-131320],40.89
20,Cc1cc(N2CCCC2)nc(Nc2ccc(NC(=O)Nc3ccccc3)cc2)n1 [TCMDC-124705],-12.69
21,O=C(/C=C/c1ccc(Cl)c(Cl)c1)NCCCCCN1CCCN(C(=O)Nc2cc(Cl)nc(Cl)c2)CC1 [TCMDC-135888],-3.146
22,COc1ccc2nc(-c3ccccc3)cc(NN=Cc3ccncc3)c2c1 [TCMDC-142041],-9.454
23,O=C(Nc1cccc(C(F)(F)F)c1)c1ccc(S(=O)(=O)NC2CCN(CC3CCCCC3)C2)cc1 (stereo not drawn) [TCMDC-132772],86.66

row,SMILES,% Inhibition [%]
1,COCCCn1c(=N)c(C(=O)NCCc2ccc(OC)cc2)cc2c(=O)n3cccc(C)c3nc21 [TCMDC-125085],9.799
2,COc1ccc(-c2nc3cccnc3n2CC(=O)Nc2c(C)cc(C)cc2C)c(OC)c1 [TCMDC-135284],61.51
3,Cc1cc(N[C@@H](Cc2ccccc2)C(=O)Nc2ccccc2)nc(NCCc2ccc(F)cc2)n1 [TCMDC-134790],26.02
4,CN1CCN(CCCN(Cc2cccc(-c3ccc(CNCCc4ccccc4)cc3)c2)C(=O)c2cccs2)CC1 [TCMDC-140568],106.4
5,CCN(C)C(=O)n1ncc2c3c(N)nc(N)nc3ccc21 [TCMDC-137828],19.76
6,CC(C)CCN(Cc1cncn1Cc1ccccc1F)C(=O)c1cncc(-c2ccccc2)c1 [TCMDC-132470],20.84
7,COc1ccc(Oc2ccc(-c3c(C)[nH]c(C)cc3=O)cc2)cc1 [TCMDC-137401],68.99
8,COc1ccc2nccc([C@@H](O)CN3CCC(NC(=O)C(=Cc4ccc(Cl)cc4Cl)c4ccc(-c5ccccc5)cc4)CC3)c2c1 [TCMDC-141109],17.05
9,CCC(=O)N[C@@H]1CN[C@@H](C#Cc2cc3c(Nc4ccc(OCc5cccc(F)c5)c(Cl)c4)ncnc3s2)C1 [TCMDC-135410],-39.51
10,Cc1cccc(C(=O)Nc2ccnc(N3CCCN(Cc4cccc(O)c4)CC3)c2)c1 [TCMDC-134959],-37.26
11,CS(=O)(=O)Nc1ccc2c(C3CCN(CC4CCN(C(=O)/C=C/c5ccc(Cl)c(Cl)c5)CC4)CC3)c[nH]c2c1 [TCMDC-139959],-60.99
12,Cc1c(CN2CCC(N3CCC(C(=O)NC4CC4)CC3)CC2)[nH]c2c(Cl)cccc12 [TCMDC-124608],11.69
13,O=C(Nc1cccc(-c2cccc(-c3nc4ccc(F)cc4[nH]3)c2)c1)c1ccncc1 [TCMDC-136959],85.81
14,CS(=O)(=O)c1ccc2nc(NC(=O)c3csnn3)sc2c1 [TCMDC-125074],49.99
15,COc1ccc2nccc([C@@H](O)CN3CCC(NC(=O)c4ccc(Cl)c([N+](=O)[O-])c4)CC3)c2c1 [TCMDC-141037],-23.07
16,CO/C(=C\C=C\c1cc2cc(Cl)c(Cl)cc2[nH]1)C(=O)NCCN1CCCCC1 [TCMDC-139019],39.34
17,O=C(Nc1ccc(Br)cc1)N1CCC(n2c(-c3ccccc3)nc3cccnc32)CC1 [TCMDC-124743],60.37
18,CCN(CC)c1ccc(C=CC(=O)NCCN2CCC(N(C)C3CCCCC3C)CC2)cc1 (stereo not drawn) [TCMDC-124445],-34.59
19,NCc1ccc(CNCc2cccc(-c3cccc(-c4nc5ccc(F)cc5[nH]4)c3)c2)cc1 [TCMDC-132816],98.03
20,COc1ccc(CNCc2ccsc2)cc1-c1ccc(OC)c(S(=O)(=O)NCCN2CCCC2)c1 [TCMDC-132296],104.6
21,CCC(CO)NCC(O)Cn1c2ccc(Cl)cc2c2cc(Cl)ccc21 (stereo not drawn) [TCMDC-125711],55
22,COC(=O)c1cc(OC2CCOC2=O)cc2c1OC(C)(C)O2 (stereo not drawn) [TCMDC-131234],42.88
